Compounds with a hit are over-represented: about 12% of the library has one in this group of screens.
BAZ2B inh – inhibitors of human BAZ2B bromodomain. Potency, µM (top dose mostly 114 µM), for the others: top-dose activity change, negative = inhibition, most hits filed as inhibitors. Q9UIF8. actives 4.4% (n = 360,000). AlphaScreen BAZ2B-H3K14Ac peptide displacement; also: % is scaled to controls: 0 for no effect and ±100 for the full control effect; nearly all actives have a fitted effect of over 60% in size
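Inhibition is scored as reduced AlphaScreen emission. The BAZ2B/b-H3(5-23)K14Ac complex (50 nM each) in PBS pH 7.4, 0.01% Tween-20 meets compound (up to 110 uM) for 30 min at RT before bead addition.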
HP1b chromo inh – blocks HP1-beta chromodomain binding to methylated histone tails. AlphaScreen HP1-beta / biotin-H3K9me3 peptide binding. P83916. actives 0.56% (n = 390,000). Potency, µM (highest dose often 114 µM), without a hit: at the highest dose activity change, negative = inhibition, usual class: inhibitors; also: nearly all actives have a fitted effect of over 70% in size
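AlphaScreen: HP1-beta (50 nM) preformed 30 min with biotin-H3(1-18)K9me3 peptide (50 nM) in PBS pH 7.4, 0.01% Tween-20. Compound added for 30 min at RT, then streptavidin donor/nickel chelate acceptor beads (10 ug/mL) for 30 min.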
G9a block – blocks human histone lysine methyltransferase G9a. Potency, µM (titrated, usually from 102 µM), without a hit: at the highest dose activity, negative = inhibition, most hits filed as inhibitors. actives 8.8% (n = 350,000). AID 504332. G9a H3K9 monomethylation, AlphaScreen, 2 h. Q96KQ7; also: % is scaled to controls: 0 for no effect and ±100 for the full control effect; nearly all actives have a fitted effect of over 75% in size
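G9a (20 nM) preincubated 15 min RT with compounds, then 500 nM biotinylated H3K9 peptide and 20 uM SAM added; 2 h RT reaction. Monomethyl-H3K9 product detected by AlphaScreen with anti-H3K9me1 antibody, streptavidin donor and anti-rabbit IgG acceptor beads.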
JMJD2A Tudor – JMJD2A Tudor domain (human) inhibition; O75164; AlphaScreen JMJD2A-Tudor / H3K4me3 peptide binding; Potency, µM (top dose mostly 114 µM), inactives show top-dose activity change, negative = inhibition, most hits filed as inhibitors; actives 4.4% (n = 390,000); AID 504339; also: % is scaled to controls: 0 for no effect and ±100 for the full control effect; nearly all actives have a fitted effect of over 50% in size
L3MBTL1 inh – blocks human L3MBTL1 | actives 0.66% (n = 230,000) | Potency, µM (doses to about 57.1 µM), for inactives: top-dose activity, negative = inhibition, actives largely listed as inhibitors | AlphaScreen L3MBTL1–H3K9me1 peptide binding | AID 485360; also: % is scaled to controls: 0 for no effect and ±100 for the full control effect; nearly all actives have a fitted effect of over 60% in size
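Displacement of a biotinylated histone H3(1-15) peptide monomethylated at Lys9 (75 nM) from L3MBTL1 (50 nM) was measured by AlphaScreen after a 30 min room-temperature compound incubation; cefsulodin titration served as intraplate control.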
Sfp inh – Sfp phosphopantetheinyl transferase inhibition | AID 1490 | Biochemical Sfp PPTase activity, qHTS | Q9F4F7 | actives 3.5% (n = 310,000) | Potency, µM, for inactives: largest response in the series, negative = inhibition, actives largely listed as inhibitors;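 also: the enzyme is Sfp with the accession as filed and its product quenches rhodamine fluorescence; 0% = enzyme reaction without inhibitor and -100% = no enzyme wells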
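Compounds were incubated with enzyme (final 15 nM) for 15 min at room temperature before substrate addition started the reaction. Fluorescence at 525 nm excitation, 598 nm emission was recorded immediately and after 30 minutes.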
Active calls of the source: *; ? = inconclusive; · = not tested or not shown; [ ] = dose if it differs, or a comment. Calls follow the shape of the dose curve; as a rule, active = well fitted curve in the direction sought with a large enough effect; inconclusive = small, poorly fitted or top-dose-only effect, or another doubt; inactive = no such curve, though single readings can be large; an effect the other way counts as inactive or inconclusive. Potency is read from the fitted curve at half-maximal effect.

SMILES	BAZ2B inh	HP1b chromo inh	G9a block	JMJD2A Tudor	L3MBTL1 inh	Sfp inh
COC(=O)c1ccccc1OCCCOc1ccc(C)cc1OC	-37%	·	-3%[59 µM]	·	-3%	?
COc1ccc(NC(=O)C(C)n2nc(C)c3c(C)n(-c4ccccc4)nc3c2=O)cc1Cl (stereo unspecified)	-14%	24%	?	-1%	·	·
Cc1ccsc1/C=N/Nc1ncc(Cl)cc1Cl	-7%	46%	35%[59 µM]	-24%	·	11%
COc1ccc(OC2C(O)COC2/C=C/C#Cc2ccccc2)cc1 (stereo unspecified)	·	·	·	·	·	0%
O=[N+]([O-])c1cccc(-c2n[nH]c(=S)n2-c2ccc(Br)cc2)c1	-37%	-1%	6.3µM*	?	-9%	-5%
Cc1ccc(CNC(=O)CSc2ncc3c(n2)-c2cc(Cl)ccc2N(C)S3(=O)=O)cc1	0%	17%	-15%[59 µM]	-5%	·	·
O=C1CCCN1CCCNCC(=O)N1c2ccccc2Sc2ccccc21	22µM*	?	?	10µM*	·	?
CCc1ccc(C2CC(c3ccccc3)n3ncnc3N2)cc1 (stereo unspecified)	4%	29%	79µM*	-33%	·	1%
Cn1c(-c2cccc3ccccc23)n[nH]c1=S	-5%	20%	5µM*	20µM*	3%	-4%
S=C(NCCc1ccccc1)NCCN1CCOCC1	-8%	50%	-5%	-8%	-1%	4%
Nc1nn(-c2ccccc2)c(N)c1N=Nc1ccccc1	40µM*	?	?	?	-6%	-5%
Cc1cc2c(s1)c1cnn(Cc3cc(F)ccc3C)c(=O)c1n2C	·	·	·	-5%	·	·
NC1=C(c2ccc([N+](=O)[O-])cc2)C(=O)CO1	6%	33%	-9%[59 µM]	4%	0%	-7%
Cc1nc(N2CCN(C)CC2)c2nnn(Cc3ccccc3)c2n1	·	55%	·	-5%	·	·
O=C(NCCNC1CCC(c2ccccc2)CC1)c1cccs1 (stereo unspecified)	50µM*	?	28µM*	2.2µM*	2%	5%
CCC(=O)NC(=S)Nc1ccccc1C(=O)NC1CCCCC1	-12%	30%	-25%[59 µM]	-4%	-9%	0%
C=CCOc1ccccc1CN1CCCN(C)CC1	71µM*	?	8.9µM*	10µM*	-2%	-29%
N#C/C(=C/c1ccc(N2CCCCCC2)o1)c1ccc(F)cc1	·	-29%	·	-34%[57.1 µM]	·	·
Cc1cccc(-n2c(=O)c3c(c4cc(C)ccc4n3C)n(CC(=O)Nc3ccc(C)cc3C)c2=O)c1	0%	44%	1%[59 µM]	2%	·	·
COc1cccc(NC(=O)/C=C/c2ccc([N+](=O)[O-])cc2)c1	?	-13%	7.9µM*	-34%	·	50µM*
COc1ccc(S(=O)(=O)NCC(=O)Nc2ccc3c(c2)OCCO3)cc1OC	17%	37%	50µM*	-11%	·	1%
CN1CCN(C(=O)c2c(O)c3cccc4c3n(c2=O)CCC4)CC1	·	39%	14µM*	0%	30%	6%
CCc1nn(CC(=O)NC(C)CC)c(=O)c2cc3occc3n12 (stereo unspecified)	2%	32%	-1%[59 µM]	-10%	·	·
COc1ccc(C2C3C=CCC(c4cccc(-c5ccc(N(C)C)cc5)c4)C3C(=O)N2Cc2ccccc2)cc1Cl (stereo unspecified)	·	-11%	·	?	·	4%
Cc1ccc(-c2nn3c(-c4cccc(Cl)c4)nnc3s2)cc1	2%	·	25%[59 µM]	·	·	14%
O=C1CCCC/C1=C/Nc1ccc2c(c1)OCO2	?	-4%	35µM*	-14%	-2%	?
Cc1ccccc1C(=O)Oc1ccc(Cl)cc1C(=S)N1CCOCC1	-12%	1%	-5%	-26%	·	-1%

Assay outcomes (PubChem)
